# Reference: PubChem BioAssay
# Active and inactive are the calls of the source. Unless noted, no rule for the calls is given here.
# Columns and labels:
# [1] = test system: Wnt5a (protein binding on small-molecule microarray); experiment: Wnt5a binders on small-molecule microarray, primary screen, biophysical, 635/667 nm fluorescence (AID 1142); conditions: 635 nm fluorescence, higher = more signal;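 also: fluorescence read at 667 nm with signal to noise per printed feature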
# [2] = cell viability in Huh7 cells, primary screen, cytotoxicity control for HCV replication inhibitor project, CellTiter-Glo luminescence, basal, 48 h (AID 1143); conditions: Huh7 HCV replicon, higher = more signal, called active from +8 up or from −8 down;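 also: Huh7 hepatoma cells carrying a hepatitis C replication reporter with no stimulus; test concentration not given here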
# [3] = P. aeruginosa biofilm formation inhibitors, primary screen, PAO1 strain, BacTiter-Glo luminescence, LB-PBS (AID 1144); conditions: 12 h, higher = more signal
# [4] = CREB reporter modulators without forskolin, primary screen, cell-based, PC12, CRE-LacZ reporter, unstimulated (AID 1145); conditions: no forskolin, luminescence, 4.5 h, higher = more signal, called active from +8 up or from −8 down
# [5] = CREB reporter modulators under forskolin, primary screen, cell-based, PC12, CRE-LacZ reporter, forskolin-stimulated (AID 1146); conditions: luminescence, 4.5 h, higher = more signal, called active from +8 up or from −8 down;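 also: PC12 cells with 6xCRE LacZ reporter stimulated by forskolin 10 µM; beta-galactosidase reporter signal reflecting CREB driven transcription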
# [6] = target: Streptavidin (Streptomyces avidinii) (UniProt P22629); experiment: streptavidin binders on small-molecule microarray, primary screen, artefact control for SMM compound annotation, biophysical, 635/667 nm fluorescence (AID 1147); conditions: streptavidin binding, higher = more signal;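 also: signal reflects streptavidin binding to arrayed compounds as a control protein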
# Streptavidin (Streptomyces avidinii), sequence (P22629 whole entry, looked up): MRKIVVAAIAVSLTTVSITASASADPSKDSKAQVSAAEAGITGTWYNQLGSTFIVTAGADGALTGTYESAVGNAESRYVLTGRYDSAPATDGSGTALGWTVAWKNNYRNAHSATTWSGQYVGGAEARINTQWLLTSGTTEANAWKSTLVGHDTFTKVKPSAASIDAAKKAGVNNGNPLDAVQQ
# [7] = small-molecule binders of probe aInhba, primary screen, biochemical, small-molecule microarray, 635/667 nm fluorescence (AID 1148); conditions: higher = more signal;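 also: score merges 667nm spot fluorescence with signal-to-noise for antibody binding to printed compounds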
# Torsin-1A (Homo sapiens) [8] = target: Torsin-1A (Homo sapiens) (UniProt O14656); experiment: torsin A binders from cell lysate, primary screen, small-molecule microarray, wild-type, 635/667 nm (AID 1149); conditions: COS7 hTOR1A-WT lysate, 635 nm fluorescence, higher = more signal
# Torsin-1A (Homo sapiens), sequence (O14656 whole entry, looked up): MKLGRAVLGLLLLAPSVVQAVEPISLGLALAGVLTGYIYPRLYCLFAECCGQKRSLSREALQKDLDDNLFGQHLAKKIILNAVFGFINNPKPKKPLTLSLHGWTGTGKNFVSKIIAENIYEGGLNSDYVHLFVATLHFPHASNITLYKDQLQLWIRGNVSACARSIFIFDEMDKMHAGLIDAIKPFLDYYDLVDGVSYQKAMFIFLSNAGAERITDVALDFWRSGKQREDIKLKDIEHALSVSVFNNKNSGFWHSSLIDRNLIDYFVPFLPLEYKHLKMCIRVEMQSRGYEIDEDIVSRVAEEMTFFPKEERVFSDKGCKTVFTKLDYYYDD
# Torsin-1A (Homo sapiens) [9] = target: Torsin-1A (Homo sapiens) (UniProt O14656); experiment: small-molecule binders of mutant TOR1A in lysate, primary screen, cell lysate, small-molecule microarray, COS7 lysate, 635/667 nm fluorescence (AID 1150); conditions: COS7 hTOR1A mutant lysate, 635 nm fluorescence, higher = more signal;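 also: score pools 667 nm emission and signal to noise measuring lysate protein binding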
# [10] = test system: Sonic hedgehog protein (Shh); experiment: small-molecule binders of Shh protein, primary screen, biochemical, small-molecule microarray, 635/667 nm fluorescence (AID 1151); conditions: small-molecule microarray binding, 635 nm fluorescence; higher = more signal;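 also: Shh protein binding to compounds spotted on small-molecule microarray slides; score combines spot fluorescence intensity with signal-to-noise across triplicate slides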
# [11] = E. coli DRC41 culture turbidity changes, primary screen, E. coli filamentation inducer project, strain DRC41, OD650, 48 h (AID 1152);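 also: E. coli MC1000 strain DRC41 lacking acrAB efflux pump and sulA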; conditions: E. coli DRC41 (acrAB sulA), higher = more signal, called active from +8 up or from −8 down
# [12] = small-molecule binders of probe aLefty1, primary screen, biochemical, small-molecule microarray, 635/667 nm fluorescence (AID 1153); conditions: higher = more signal;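 also: score merges spot fluorescence with signal-to-noise ratio from the scanned slide images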
# [13] = PSAC antagonists in infected red cells, primary screen, cell-based, P. falciparum Indochina, OD700, 1 h (AID 1154); conditions: P. falciparum Indochina infected RBC osmotic lysis, higher = more signal, called active from +8 up or from −8 down
# [14] = PSAC antagonists in infected red cells, primary screen, cell-based, P. falciparum Indochina, OD700, 2 h (AID 1155);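 also: lysis reports solute entry through the parasite surface anion channel PSAC; channel blockers reduce lysis of infected cells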; conditions: P. falciparum Indochina infected erythrocytes, osmotic lysis OD700; higher = more signal, called active from +8 up or from −8 down
# [15] = osmotic lysis modulators in infected erythrocytes, primary screen, PSAC antagonist project, cell-based, P. falciparum Indochina, OD700, 3 h (AID 1156); conditions: higher = more signal, called active from +8 up or from −8 down
# [16] = PSAC antagonists in infected red cells, primary screen, cell-based, P. falciparum Indochina, OD700, 18 h (AID 1157); conditions: P. falciparum Indochina infected erythrocytes, osmotic lysis OD700, 18 h; higher = more signal, called active from +8 up or from −8 down
# [17] = modulators of S6 phosphorylation in cells, primary screen, cell-based, A549, cytoblot, luminescence, serum-stimulated (AID 1158); conditions: A549 phospho-S6 cytoblot, 5 h, higher = more signal;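 also: serum-stimulated A549 lung adenocarcinoma cells; signal is phosphorylated S6 detected by cytoblot immunostaining with HRP secondary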
# [18] = target: NADPH oxidase 2 (Homo sapiens) (UniProt P04839); experiment: NOX2-dependent H2O2 signal modulators, primary screen, NOX inhibitor project, cell-based, HEK293-NOX2, PMA-stimulated, Amplex Red fluorescence (AID 1159); conditions: 45 min, higher = more signal, called active from +8 up or from −8 down; also: test concentration not given here
# NADPH oxidase 2 (Homo sapiens), sequence (P04839 whole entry, looked up): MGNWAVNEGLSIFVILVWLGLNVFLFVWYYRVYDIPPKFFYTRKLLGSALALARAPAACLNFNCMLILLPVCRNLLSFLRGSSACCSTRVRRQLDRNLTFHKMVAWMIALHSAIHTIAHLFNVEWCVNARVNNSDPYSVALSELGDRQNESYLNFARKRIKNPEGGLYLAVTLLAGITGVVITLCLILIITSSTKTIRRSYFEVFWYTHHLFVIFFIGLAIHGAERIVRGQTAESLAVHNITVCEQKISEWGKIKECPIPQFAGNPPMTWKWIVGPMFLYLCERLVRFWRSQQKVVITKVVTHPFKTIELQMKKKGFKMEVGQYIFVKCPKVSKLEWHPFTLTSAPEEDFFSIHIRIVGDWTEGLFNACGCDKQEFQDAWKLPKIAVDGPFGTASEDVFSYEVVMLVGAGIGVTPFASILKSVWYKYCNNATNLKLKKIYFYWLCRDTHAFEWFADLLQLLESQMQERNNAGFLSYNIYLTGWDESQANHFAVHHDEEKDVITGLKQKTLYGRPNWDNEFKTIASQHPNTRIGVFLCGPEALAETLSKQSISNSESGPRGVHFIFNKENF
# [19] = target: NADPH oxidase 4 (Homo sapiens) (UniProt Q9NPH5); experiment: NOX4-dependent H2O2 signal modulators, primary screen, NOX inhibitor project, cell-based, HEK293-NOX4, tetracycline-induced, Amplex Red fluorescence (AID 1160); conditions: 45 min, higher = more signal, called active from +8 up or from −8 down
# NADPH oxidase 4 (Homo sapiens), sequence (Q9NPH5 whole entry, looked up): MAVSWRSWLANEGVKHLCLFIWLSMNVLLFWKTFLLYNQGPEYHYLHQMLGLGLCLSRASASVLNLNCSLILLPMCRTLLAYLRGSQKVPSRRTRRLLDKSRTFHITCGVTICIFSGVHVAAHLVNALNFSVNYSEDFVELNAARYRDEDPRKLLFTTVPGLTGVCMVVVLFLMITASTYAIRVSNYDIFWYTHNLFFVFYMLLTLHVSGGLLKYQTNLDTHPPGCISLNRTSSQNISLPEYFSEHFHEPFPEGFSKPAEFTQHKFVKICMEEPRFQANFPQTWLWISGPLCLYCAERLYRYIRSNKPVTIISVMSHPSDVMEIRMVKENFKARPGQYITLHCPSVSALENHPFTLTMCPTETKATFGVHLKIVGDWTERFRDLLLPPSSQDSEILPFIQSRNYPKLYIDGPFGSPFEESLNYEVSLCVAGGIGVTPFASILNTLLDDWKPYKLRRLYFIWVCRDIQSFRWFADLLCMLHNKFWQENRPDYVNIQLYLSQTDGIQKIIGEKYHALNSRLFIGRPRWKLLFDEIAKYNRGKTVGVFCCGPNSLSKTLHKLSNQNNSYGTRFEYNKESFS
# [20] = target: NADPH oxidase 5 (Homo sapiens) (UniProt Q96PH1); experiment: NOX5-dependent H2O2 signal modulators, primary screen, NOX inhibitor project, cell-based, HEK293-NOX5, Amplex Red fluorescence (AID 1161); conditions: HEK293-NOX5, ionomycin, 45 min, higher = more signal
# NADPH oxidase 5 (Homo sapiens), sequence (Q96PH1 whole entry, looked up): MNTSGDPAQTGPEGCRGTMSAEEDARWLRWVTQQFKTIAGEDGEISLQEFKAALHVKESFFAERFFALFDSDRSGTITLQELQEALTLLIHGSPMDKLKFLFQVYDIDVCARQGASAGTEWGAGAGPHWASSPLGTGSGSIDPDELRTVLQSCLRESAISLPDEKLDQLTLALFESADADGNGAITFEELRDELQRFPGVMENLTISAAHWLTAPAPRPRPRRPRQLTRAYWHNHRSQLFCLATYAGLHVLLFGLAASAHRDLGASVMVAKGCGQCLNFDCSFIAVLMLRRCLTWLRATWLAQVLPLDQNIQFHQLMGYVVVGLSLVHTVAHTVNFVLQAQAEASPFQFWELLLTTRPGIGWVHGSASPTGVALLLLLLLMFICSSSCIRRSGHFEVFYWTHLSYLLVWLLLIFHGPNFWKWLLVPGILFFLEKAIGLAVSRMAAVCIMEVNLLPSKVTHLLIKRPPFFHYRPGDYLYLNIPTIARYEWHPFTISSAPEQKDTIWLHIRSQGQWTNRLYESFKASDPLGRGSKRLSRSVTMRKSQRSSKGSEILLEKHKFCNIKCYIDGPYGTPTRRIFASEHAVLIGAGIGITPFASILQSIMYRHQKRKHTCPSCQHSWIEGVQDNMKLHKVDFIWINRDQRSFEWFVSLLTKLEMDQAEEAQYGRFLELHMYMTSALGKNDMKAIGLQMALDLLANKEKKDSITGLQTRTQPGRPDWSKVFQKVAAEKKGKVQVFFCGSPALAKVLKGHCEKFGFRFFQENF
Structure (SMILES),composite z-score [1],z-score [2],z-score [3],z-score [4],z-score [5],composite z-score [6],composite z-score [7],composite z-score (Torsin-1A (Homo sapiens) [8]),composite z-score (Torsin-1A (Homo sapiens) [9]),composite z-score [10],z-score [11],composite z-score [12],z-score [13],z-score [14],z-score [15],z-score [16],z-score [17],z-score [18],z-score [19],z-score [20]
C[C@]12CCC3c4ccc(OCC5CO5)cc4CCC3C1CC[C@@H]2O (stereo not given in full),0.201,-1.78 (inactive),-0.168 (inactive),2.75 (inactive),0.806 (inactive),0.699,0.0561,0.114,0.241,-0.0357,-0.186 (inactive),-0.0011,24.3 (active),7.31 (inactive),0.269 (inactive),0.663 (inactive),0.25,1.44 (inactive),-1.42 (inactive),-1.74
CCOC(=O)[C@H](Cc1ccccc1)NC(=O)CCC1CC(OC(=O)NCc2cccc3ccccc23)CC2(CCCC(COC(=O)NCc3ccc4c(c3)OCO4)O2)O1 (stereo not given in full),0.123,-0.301 (inactive),-0.548 (inactive),-0.0767 (inactive),-0.0564 (inactive),-0.0007,-0.0762,0.0755,-0.497,0.466,1.21 (inactive),0.0686,0.509 (inactive),-0.255 (inactive),-0.336 (inactive),-0.12 (inactive),0.184,0.691 (inactive),0.538 (inactive),0.712
CC(C)[C@@H](OCc1ccccc1)[C@H](C)C=NO[C@H](C)c1cn([C@@H]2COC[C@H]2O)nn1,0.31,-0.703 (inactive),1.28 (inactive),0.927 (inactive),-0.379 (inactive),0.0286,-0.0843,1.4,1.56,0.371,0.112 (inactive),-0.111,0.551 (inactive),-0.119 (inactive),-0.541 (inactive),0.172 (inactive),-0.995,0.542 (inactive),0.827 (inactive),0.704
CC(CCN1CCCCc2nc(C)c(C)cc21)=NO[C@H](C)c1cn([C@@H]2COC[C@H]2O)nn1,0.229,-0.216 (inactive),0.184 (inactive),-0.482 (inactive),-0.445 (inactive),1.12,-0.0701,2.71,2.5,2.01,0.431 (inactive),-0.0088,0.682 (inactive),0.406 (inactive),0.116 (inactive),0.342 (inactive),-0.363,-0.526 (inactive),0.167 (inactive),-0.376
COc1ccc(OC[C@@H]2CC3[C@@H](c4ccc(Br)cc4)[C@H](C)CC[C@H]3C(=O)O2)cc1 (stereo not given in full),-0.223,-0.513 (inactive),-0.12 (inactive),1.9 (inactive),-0.462 (inactive),0.0139,-0.202,0.327,0.832,0.391,-0.594 (inactive),-0.106,4.49 (inactive),1.7 (inactive),0.85 (inactive),0.759 (inactive),0.338,-0.803 (inactive),-0.178 (inactive),-0.351
CCOC(=O)[C@H](CC(C)C)NC(=O)CCC1CC(OC(=O)NCCc2ccc(F)cc2)CC2(CCCC(COC(=O)NCCCN3CCCC3=O)O2)O1 (stereo not given in full),0.189,0.378 (inactive),-0.31 (inactive),0.109 (inactive),0.319 (inactive),0.484,-0.0195,1.66,0.1,0.894,-0.237 (inactive),-0.28,1.3 (inactive),0.0591 (inactive),-0.172 (inactive),-0.194 (inactive),0.181,0.575 (inactive),0.775 (inactive),0.802
COC(=O)[C@@H]1CC[C@H](C)[C@@H](c2ccc(Br)cc2)N1C(=O)C(F)(F)F,-0.237,-0.322 (inactive),-0.69 (inactive),0.565 (inactive),-0.344 (inactive),-0.307,-0.0944,-0.179,-0.835,-0.14,-0.643 (inactive),-0.103,1.08 (inactive),-0.0008 (inactive),0.266 (inactive),0.2 (inactive),-0.56,0.301 (inactive),0.467 (inactive),0.18
CCN1C(=O)[C@H]2[C@H]3[C@H](O)[C@H](O)CC(=NOC[C@@H](O)[C@H]4O[C@@H]5OC(C)(C)O[C@@H]5[C@H]4O)[C@@H]3CC[C@H]2C1=O,-0.0165,0.297 (inactive),0.685 (inactive),-0.975 (inactive),-0.799 (inactive),0.245,-0.246,0.382,0.205,0.374,-0.352 (inactive),0.0445,0.158 (inactive),0.196 (inactive),0.151 (inactive),0.318 (inactive),-0.102,-0.842 (inactive),0.162 (inactive),0.953
C[C@@H]1CC[C@@H](C(=O)O)N[C@H]1c1cccc(N2CCOCC2)c1,-0.0449,-0.538 (inactive),-1.08 (inactive),-0.974 (inactive),-1.29 (inactive),0.032,-0.273,0.482,0.944,0.908,0.563 (inactive),-0.0984,-0.0136 (inactive),0.18 (inactive),0.468 (inactive),0.247 (inactive),0.778,-0.438 (inactive),0.65 (inactive),0.252
